Records with an inconclusive call do not appear. A number with no mark means an inactive call. Active and inactive are the calls of the source. Calls come from the whole dose curve.
Molecular target: 5-hydroxytryptamine receptor 2A (Homo sapiens) (UniProt P28223)
Test: 5-hydroxytryptamine receptor 2A (HTR2A) small molecule antagonists, cell-based qHTS assay (AID 1963586); note: nearly all actives have a fitted effect of over 45% in size
Settings: HTR2A-CHO cells, DOI-induced calcium flux, fluorescence; series mostly up to 61.5 µM; activity, negative = inhibition: at the top concentration
From the text: National Center for Advancing Translational Sciences [NCATS]
Division of Preclinical Innovation [DPI]
U.S. Environmental Protection Agency [EPA]
National Institutes of Environmental Health Sciences [NIEHS]
National Toxicology Program [NTP]
U.S. Food and Drug Administration [FDA]
The HTR2A receptor is a subtype of the 5-HT2 receptor that belongs to the serotonin receptor family and is a G protein-coupled receptor (GPCR). The HTR2A-CHO cell line stably expressing human 5-hydroxytryptamine receptor 2A (HTR2A) can be used for screening antagonists of interactions between 5-HT2 and its ligands. The HTR2A-CHO calcium flux assay is a homogeneous fluorescence-based assay for detecting the intracellular calcium level using FDSS kinetic plate reader system.
Tox21 Assay Protocol Summary:
HTR2A-CHO cells were dispensed at 2000 cells/3uL/well in 1536-well black-clear bottom plates using a Multidrop Dispenser. After the assay plates were incubated at a 37 C/5% CO2 incubator for 18 h, 3 uL of Dye Loading Buffer was transferred to the assay plate by a Flying Reagent Dispenser. The assay plates were incubated at 37 C for 1h. For antagonist mode, 23 nL of compounds dissolved in DMSO, positive controls or DMSO only was transferred to the assay plate by a pin tool. After 5 min incubation at room temperature, 1.5 uL of 4-Iodo-2,5-dimethoxy-alpha-methylbenzeneethanamine hydrochloride (DOI) at 4nM was added to each well. The fluorescence intensity in the plates was measured using FDSS 7000EX kinetic plate reader for 3 min at 1 sec intervals.
% is set by controls: 0 for no effect and ±100 for the full control effect; potency is the fitted concentration of half-maximal effect.

5-hydroxytryptamine receptor 2A (Homo sapiens), sequence (P28223 whole entry, looked up): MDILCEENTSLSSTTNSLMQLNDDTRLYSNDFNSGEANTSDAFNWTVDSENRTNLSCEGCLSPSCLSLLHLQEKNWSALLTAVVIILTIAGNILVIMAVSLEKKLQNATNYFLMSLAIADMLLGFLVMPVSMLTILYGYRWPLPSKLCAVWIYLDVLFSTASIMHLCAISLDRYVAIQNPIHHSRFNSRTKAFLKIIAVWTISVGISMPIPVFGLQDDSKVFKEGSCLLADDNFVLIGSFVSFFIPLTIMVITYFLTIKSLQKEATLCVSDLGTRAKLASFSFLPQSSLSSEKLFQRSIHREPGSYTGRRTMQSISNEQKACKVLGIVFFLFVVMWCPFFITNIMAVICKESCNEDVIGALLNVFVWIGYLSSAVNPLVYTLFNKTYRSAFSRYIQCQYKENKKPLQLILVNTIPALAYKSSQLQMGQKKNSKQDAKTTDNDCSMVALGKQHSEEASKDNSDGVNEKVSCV

First: CCC(C)(CCC(C)C)C(=O)[O-].CCC(C)(CCC(C)C)C(=O)[O-].[Zn+2] (stereo not given)
Second: CCCC[N+](C)(CCCC)CCCC
The “activity, negative = inhibition” value of the first is higher: 1.85% for the first, -7.37% for the second.

Going from `Cn1c(N)nc2nc[nH]c2c1=O` to `COc1cc(Cl)c(OC)cc1N`, the “activity, negative = inhibition” value rises from 0.678% to 2.41%.

First: CCCCOCCOCCOCCOCCO
Second: O=C(OCCOCCOCCOC(=O)c1ccccc1)c1ccccc1
The “activity, negative = inhibition” value of the first is higher: 9.11% for the first, -0.131% for the second.

Compared with `C=CC(C)=CCC=C(C)C`, `CCN1C=CN(C)C1C` (stereo not given) is higher in “activity, negative = inhibition” value: -2.51% for the first, 0.225% for the second.

First: O=C1CCCCCCCCCCCC(=O)OCCO1
Second: O=C1CCCCCN1SSN1CCCCCC1=O
The “activity, negative = inhibition” value of the first is higher: 21.4% for the first, 8.54% for the second.

First: COC(=O)CCS
Second: CC(=O)[O][Al]
The “activity, negative = inhibition” value of the first is lower: -1.46% for the first, 18.7% for the second.

First: CCCc1ccc(OC)cc1
Second: O=C(OCCc1ccccc1)c1ccccc1
The “activity, negative = inhibition” value of the first is higher: -13% for the first, -19.3% for the second.

Compared with `On1ccccc1=S`, `Cc1cccc(O)c1N` is lower in “activity, negative = inhibition” value: 27.1% for the first, -7.18% for the second.

Going from `O=C(O)c1ccccc1C(=O)OCc1ccccc1` to `O=C(Oc1ccccc1)c1ccc2ccccc2c1O`, the “activity, negative = inhibition” value falls from 1.43% to 0.996%.

Going from `C/C=C1/C(=O)C[C@H]2[C@@H]3CCC4=CC(=O)CC[C@]4(C)[C@H]3CC[C@]12C` to `CC1(C)C(=O)N(Br)C(=O)N1Br`, the “activity, negative = inhibition” value rises from 8.05% to 16.9%.

First: Oc1ccc(C2(c3ccc(O)c(C4CCCCC4)c3)CCCCC2)cc1C1CCCCC1
Second: Cc1c(O)cccc1O
The “activity, negative = inhibition” value of the first is lower: -5.3% for the first, -3.75% for the second.

First: CO[Si](C)(OC)OC
Second: NC(=O)N1C(=O)C(C(=O)c2cc(Cl)cs2)c2cc(F)c(Cl)cc21 (stereo not given)
The “activity, negative = inhibition” value of the first is higher: 74% for the first, -18.5% for the second.

`COC=O` was tested, and the Potency was 3.09 µM (active).
With `O=C(c1ccc(O)c(O)c1)c1ccc(O)cc1O` the Potency was 47.1 µM (active).
`CCN(CC)CCCN(c1ccccc1)C1Cc2ccccc2C1` was tested, and the Potency was 11.6 µM (active).
For `CC(C)c1ccc2c(c1)CC[C@H]1[C@](C)(CN)CCC[C@]21C`, the Potency was 29.8 µM (active).

Compared with `O=C(O)[C@H](O)c1ccccc1`, `CC(=O)OC(C)OC(=O)C(C)c1ccc(-c2ccccc2)c(F)c1` (stereo not given) is lower in “activity, negative = inhibition” value: 6.41% [at 28.5 µM] for the first, -10.9% [at 28.5 µM] for the second.

First: CCCCCCCCCCCCCCCBr
Second: CCOC(=O)[C@@](C)(N)Cc1ccc(O)c(O)c1
The “activity, negative = inhibition” value of the first is higher: 0.712% [at 28.5 µM] for the first, -19.8% [at 28.5 µM] for the second.

Compared with `COc1ccc(/C=N/NC(=O)c2ccncc2)cc1OC`, `CC(=O)Nc1ccc(/C=N/NC(N)=S)cc1` is lower in “activity, negative = inhibition” value: 5.56% [at 28.5 µM] for the first, -21.4% [at 28.5 µM] for the second.

Compared with `CCN(CC)c1ccc(C(=C2C=CC(=[N+](CC)CC)C=C2)c2cc(S(=O)(=O)O)ccc2S(=O)(=O)[O-])cc1`, `CCOc1ccccc1OCCN[C@H](C)Cc1ccc(OC)c(S(N)(=O)=O)c1` is lower in “activity, negative = inhibition” value: 0.69% [at 28.5 µM] for the first, -23.3% [at 28.5 µM] for the second.

Compared with `CC(=O)N[C@@H](CCC(=O)O)C(=O)O`, `O=[N+]([O-])c1ccc(O)c2ncccc12` is higher in “activity, negative = inhibition” value: 3.8% [at 28.5 µM] for the first, 66.1% [at 28.5 µM] for the second.

In the case of `O=C1c2ccccc2C(=O)c2c(Cl)cccc21`, the “activity, negative = inhibition” value is reported as 8.06% [at 28.5 µM].

`O=C(O)c1ccccc1Nc1cc(Cl)ccc1C(=O)O` showed an activity, negative = inhibition of 13.3% [at 12.7 µM].

— PubChem BioAssay (Tox21)
